# Several values for one entry are separate records, joined by “and”; a condition that tells them apart may be missing. Identical values can stand only once. Compounds without any hit were thinned out: in the full panel of roughly 83,000, 20% have a hit.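 Growth was measured after 48 h exposure to one concentration of compound in 96-well plates. Values under 10 count as active.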 Values without a mark were called inactive. Activity calls are given as the source filed them.
# Key:
# Assay in all cases: NCI-60 one-dose screen, 48 h (100 = growth as untreated, 0 = no growth, -100 = all killed)
# MDA-MB-468 breast = conditions: 10 µM unless noted
# NCI-H226 lung = conditions: 10 µM
# HOP-62 NSCLC = conditions: 10 µM
# NCI-H460 lung = conditions: 10 µM
# A549/ATCC NSCLC = conditions: 10 µM
# COLO 205 colon = conditions: 10 µM
# DU-145 prostate = conditions: 10 µM
# K-562 leukemia = conditions: 10 µM
# SF-539 CNS = conditions: 10 µM
# HCT-15 colon = conditions: 10 µM
# HT29 colon = conditions: 10 µM
# SNB-75 CNS = conditions: 10 µM
# SNB-19 CNS = conditions: 10 µM
# U251 CNS = conditions: 10 µM
# PC-3 prostate = conditions: 10 µM
# LOX IMVI melanoma = conditions: 10 µM
# MOLT-4 leukemia = conditions: 10 µM
# SR leukemia = conditions: 10 µM
# RPMI-8226 leukemia = conditions: 10 µM
# SK-OV-3 ovarian = conditions: 10 µM
smiles,measurement,setting,value
N=C(N)c1ccc(-c2ccc(-c3ccccc3)s2)cc1F,growth,MDA-MB-468 breast,-78.4% (active)
COc1ccc(C2OC[C@@]3(C)C4CC[C@]5(C)C(CC=C6C7CC(C)(C)CC[C@]7(C(=O)O)CC[C@]65C)[C@@]4(C)C[C@@H](O)[C@@H]3O2)cc1 (stereo partly drawn),growth,NCI-H226 lung,84.5%
same,growth,HOP-62 NSCLC,95.5%
same,growth,NCI-H460 lung,69.1%
same,growth,A549/ATCC NSCLC,39%
same,growth,COLO 205 colon,78.8%
same,growth,DU-145 prostate,76.3%
same,growth,K-562 leukemia,44%
same,growth,SF-539 CNS,95.7%
same,growth,HCT-15 colon,56%
same,growth,HT29 colon,70.8%
same,growth,SNB-75 CNS,97%
same,growth,SNB-19 CNS,90.9%
same,growth,U251 CNS,50.7%
same,growth,PC-3 prostate,49.2%
same,growth,LOX IMVI melanoma,70.8%
same,growth,MOLT-4 leukemia,47.2%
same,growth,SR leukemia,54.7%
same,growth,RPMI-8226 leukemia,40.3%
same,growth,SK-OV-3 ovarian,132%
same,growth,MDA-MB-468 breast,75.9%
CC1(C)CC(=O)C2=C(C1)N(Cc1ccc(C(=O)O)cc1)C1=C(C(=O)CC(C)(C)C1)C2c1ccc(Cl)cc1,growth,NCI-H226 lung,108%
same,growth,HOP-62 NSCLC,101%
same,growth,NCI-H460 lung,104%
same,growth,A549/ATCC NSCLC,99.3%
same,growth,COLO 205 colon,121%
same,growth,DU-145 prostate,113%
same,growth,K-562 leukemia,103%
same,growth,SF-539 CNS,110%
same,growth,HCT-15 colon,98.4%
same,growth,HT29 colon,112%
same,growth,SNB-75 CNS,94.5%
same,growth,SNB-19 CNS,112%
same,growth,U251 CNS,105%
same,growth,PC-3 prostate,109%
same,growth,LOX IMVI melanoma,61.7%
same,growth,MOLT-4 leukemia,92.9%
same,growth,SR leukemia,99.6%
same,growth,RPMI-8226 leukemia,113%
same,growth,SK-OV-3 ovarian,101%
same,growth,MDA-MB-468 breast,103%
COc1ccc(C2c3sc4ccc(C)cc4c3Oc3nc[nH]c(=O)c32)cc1 (stereo not drawn),growth,NCI-H226 lung,80.5%
same,growth,HOP-62 NSCLC,69.4%
same,growth,NCI-H460 lung,95.6%
same,growth,A549/ATCC NSCLC,97.9%
same,growth,COLO 205 colon,103%
same,growth,DU-145 prostate,105%
same,growth,K-562 leukemia,36.2%
same,growth,SF-539 CNS,79.3%
same,growth,HCT-15 colon,40.6%
same,growth,HT29 colon,112%
same,growth,SNB-75 CNS,45.8%
same,growth,SNB-19 CNS,75.3%
same,growth,U251 CNS,73.5%
same,growth,PC-3 prostate,74.9%
same,growth,LOX IMVI melanoma,92.5%
same,growth,MOLT-4 leukemia,77.9%
same,growth,SR leukemia,39.4%
same,growth,RPMI-8226 leukemia,90.8%
same,growth,SK-OV-3 ovarian,81.2%
same,growth,MDA-MB-468 breast,61.3%
Cc1ccc2c(c1)C(=O)/C(=C/c1c[nH]c3ccccc13)S2,growth,NCI-H226 lung,40.8%
same,growth,HOP-62 NSCLC,47.4%
same,growth,NCI-H460 lung,33.6%
same,growth,A549/ATCC NSCLC,64.6%
same,growth,COLO 205 colon,67.8%
same,growth,DU-145 prostate,78.2%
same,growth,K-562 leukemia,19%
same,growth,SF-539 CNS,48.1%
same,growth,HCT-15 colon,29.5%
same,growth,HT29 colon,55.6%
same,growth,SNB-75 CNS,41.1%
same,growth,SNB-19 CNS,27.3%
same,growth,U251 CNS,22.7%
same,growth,PC-3 prostate,23.7%
same,growth,LOX IMVI melanoma,19.1%
same,growth,MOLT-4 leukemia,32%
same,growth,SR leukemia,27.1%
same,growth,RPMI-8226 leukemia,32.3%
same,growth,SK-OV-3 ovarian,84.4%
same,growth,MDA-MB-468 breast,17.8%
CC1(C)CC[C@]2(C(=O)O)CC[C@]3(C)C(=CCC4[C@@]5(C)C[C@@H](O)[C@@H]6OC(c7cccc(F)c7)OC[C@@]6(C)C5CC[C@]43C)C2C1 (stereo partly drawn),growth,NCI-H226 lung,39.9%
same,growth,HOP-62 NSCLC,49.5%
same,growth,NCI-H460 lung,27.6%
same,growth,A549/ATCC NSCLC,19.8%
same,growth,COLO 205 colon,15.2%
same,growth,DU-145 prostate,36.7%
same,growth,K-562 leukemia,21.1%
same,growth,SF-539 CNS,70.2%
same,growth,HCT-15 colon,23%
same,growth,HT29 colon,28.1%
same,growth,SNB-75 CNS,81.6%
same,growth,SNB-19 CNS,45.7%
same,growth,U251 CNS,11.6%
same,growth,PC-3 prostate,32.1%
same,growth,LOX IMVI melanoma,27.6%
same,growth,MOLT-4 leukemia,18.5%
same,growth,SR leukemia,22.4%
same,growth,RPMI-8226 leukemia,21.1%
same,growth,SK-OV-3 ovarian,82.7%
same,growth,MDA-MB-468 breast,23.5%
Cc1ccc(N)cc1S(=O)(=O)O,growth,MDA-MB-468 breast,127% and 110%
COc1ccc2c(c1)C(CC(=O)NN)CCC2 (stereo not drawn),growth,MDA-MB-468 breast,102%
O=C1C=CC2(NN=C(c3ccccc3)N2c2ccc(Cl)cc2)c2cccc(O)c21 (stereo not drawn),growth,MDA-MB-468 breast,47.6%
Cc1cc2nc3c4ccccc4n(CCN(C)C)c3nc2cc1C,growth,MDA-MB-468 breast,-12.1% (active)
COc1ccc(CCN2C(=O)CCC3=C2CCCC3=O)cc1OC,growth,MDA-MB-468 breast,105%
CCOc1ccc(C(CN2CCOCC2)C(C)=O)cc1OC (stereo not drawn),growth,MDA-MB-468 breast,13.9%
O=[N+]([O-])c1ccc2ncccc2c1Cl,growth,MDA-MB-468 breast,-2.71% (active)
CC(=O)OCC(=O)[C@@]1(O)CC[C@H]2[C@@H]3CCC4=CC(=O)CC[C@]4(C)[C@@]3(F)[C@@H](O)C[C@@]21C,growth,MDA-MB-468 breast,121%
FC(F)(F)c1ccc2c(c1)n1cnnc1c1nncn21,growth,MDA-MB-468 breast,105%
Cc1ccc(NS(=O)(=O)c2cc(C)ccc2C)cc1,growth,MDA-MB-468 breast,0.244% (active)
Cc1cc(C2(c3cc(C)c(O)cc3C)OS(=O)(=O)c3ccccc32)c(C)cc1O,growth,MDA-MB-468 breast,114%
CC(=O)c1ccc(NCn2nc(-c3ccc(Cl)cc3)oc2=S)cc1,growth,MDA-MB-468 breast,100%
CC(C)(c1ccccc1)c1cc(O)c(C(C)(C)c2ccccc2)cc1O,growth,MDA-MB-468 breast,26.4%
CCN(CC)CCCCNc1c2ccc(Cl)cc2nc2ccc(OC)cc12,growth,MDA-MB-468 breast,-42.7% (active)
Cc1ccc(-c2nnc3sc(C4=Cc5ccccc5OC=C4)nn23)cc1,growth,MDA-MB-468 breast,109%
O=C(COc1ccc(-c2nc3cc(Cl)c(Cl)cc3[nH]2)cc1)N=Nc1c(O)[nH]c2ccc(Cl)cc12,growth,MDA-MB-468 breast,68.5%
c1ccc(-c2nc(Nc3ccc(-c4nc5ccccc5[nH]4)cc3)nc(N3CCOCC3)n2)cc1,growth,MDA-MB-468 breast,-62.7% (active)
Cc1ccc(NS(=O)(=O)c2ccc(-c3cnc(C4CC4)o3)cc2)cc1C,growth,MDA-MB-468 breast,-25.6% (active)
CCCSc1nc(Nc2ccc(/C(C)=N\NC(N)=S)cc2)c(C#N)c(-c2ccccc2)n1,growth,MDA-MB-468 breast,66.5%
CCn1cc(-c2[nH]c(=S)ncc2-c2ccc(Cl)cc2)c(-c2ccc(Br)cc2)n1,growth,MDA-MB-468 breast,121%
C=CCc1cc(C)ccc1NC(C(=O)NCC(=O)OC)c1ccccc1 (stereo not drawn),growth,MDA-MB-468 breast,111%
C=C(C)[C@@H]1C[C@@H]2Cc3cc(F)ccc3N1O2,growth,MDA-MB-468 breast,104%
O=C(Nc1ccccc1C(=O)N/N=C(\c1ccccc1)c1ccccn1)c1ccc(F)cc1,growth,MDA-MB-468 breast,5.1% (active)
C=C(C)[C@@H]1CC[C@]2(C)[C@H](CC[C@@H]3[C@H]4[C@H]5OC[C@@]4(CCC5(C)C)CC[C@]32C)[C@@]1(C)CCCN,growth,MDA-MB-468 breast,-68.2% (active)
O=C(Cn1nncc1CN1C(=O)CSC1=O)Nc1ccc(F)cc1,growth,MDA-MB-468 breast,104%
COc1cc2nc(Cl)nc(NCCO)c2cc1OC,growth,MDA-MB-468 breast,99.2%
COc1cc(C2=NN(C(C)=O)C(c3ccc(OC(C)=O)cc3OC(C)=O)O2)c(OC(C)=O)c2ccccc12 (stereo not drawn),growth,MDA-MB-468 breast,-9.39% (active)
O=C(Oc1cccc2ccccc12)Oc1cccc2ccccc12,growth,MDA-MB-468 breast,117%
COc1ccc(C(=O)C(CN(C)C)c2ccccc2)cc1 (stereo not drawn),growth,MDA-MB-468 breast,-58.5% (active)
C=C(C)[C@@H]1CC[C@]2(C(=O)N3CCN(C)CC3)CC[C@]3(C)[C@H](CC[C@@H]4[C@@]5(C)CC(CCCNC(C)=O)(CCCNC(C)=O)[C@H](OC(C)=O)C(C)(C)[C@@H]5CC[C@]43C)[C@@H]12,growth,MDA-MB-468 breast,99.2%
O=C(NNC(=O)c1ccc(NC(=O)c2ccccn2)cc1)Nc1ccc2ccccc2c1,growth,MDA-MB-468 breast,119%
COc1ccccc1NS(=O)(=O)c1cccc(C(=O)Nc2ccc(Br)cc2)c1,growth,MDA-MB-468 breast,3.03% (active)
O=C1c2ccccc2C(=O)c2cc(Cn3cc[n+](Cc4ccc5ccccc5c4)c3)ccc21,growth,MDA-MB-468 breast,-32.2% (active)
COc1cc(-c2nn(-c3cccc(NC(=O)CCN4CCN(c5ccccc5)CC4)c3)cc2-c2ccncc2)ccc1Cl,growth,MDA-MB-468 breast,28.8%
C=CC(C)(O)CCC1C(=C)CCC2C(C)(C)CCCC12C (stereo not drawn),growth,MDA-MB-468 breast,109%
C=C(C=O)[C@@H]1CC[C@]2(C)[C@H](CC=C3[C@H]4[C@@H](C)[C@H](C)CC[C@]4(C(=O)OC)CC[C@]32C)[C@@]1(C)CCC#N,growth,MDA-MB-468 breast,-18.1% (active)
C=C1CC2(OC1=O)C(=O)N(C)c1ccc(I)cc12 (stereo not drawn),growth,MDA-MB-468 breast,-79.2% (active)
C=C1CC[C@@H]2C(C)(C)[C@@H](O)CC[C@@]2(C)[C@@H]1COc1ccc2ccc(=O)oc2c1,growth,MDA-MB-468 breast,53.1%
NC(=O)c1c(NC(=S)Nc2ccc(OC(F)(F)F)cc2)sc2c1CCC1(C2)OCCO1,growth,MDA-MB-468 breast,94.7%
Nc1nc2cc(O)ccc2n2cc3c(F)cccc3c12,growth,MDA-MB-468 breast,18.6%
CCN(CC)CCCOc1ccc2ncnc(Nc3ccc(Oc4cccc(C(F)(F)F)c4)c(Cl)c3)c2c1,growth,MDA-MB-468 breast,-64.7% (active)
c1ccc2c(-c3nc(N4CCOCC4)c4c5c(sc4n3)CCCCCC5)cccc2c1,growth,MDA-MB-468 breast,95.1%

# — PubChem BioAssay (NCI)
